Experimental data from PubChem BioAssay (NCATS).
Where “and” joins values, the source holds several entries; their conditions need not be identical. Equal values may be shown once. Results filed as inconclusive are left out. Calls of active or inactive are those of the source. Unless noted, the call rests on the fitted dose curve; in most records, active means well fitted curve in the direction sought with a large enough effect; inconclusive means small, poorly fitted or top-dose-only effect, or another doubt; inactive means no such curve, though single readings can be large; an effect the other way counts as inactive or inconclusive.

Legend:
[1] = biological target: Glucocorticoid receptor (Homo sapiens) (UniProt P04150); assay: qHTS assay for small molecule agonists of glucocorticoid receptor signaling (AID 588532; active means well fitted curve in the direction sought with a large enough effect in the signal ratio, with a control signal flat; the % refers to the signal ratio;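 further: 100% = dexamethasone at 0.1 µM and 0% = DMSO only wells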); settings: HeLa MMTV-bla, beta-lactamase ratio, agonist, 18 h; activation: stronger effect = higher value, percent of dexamethasone control, DMSO zero
Method in brief: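 MMTV-bla HeLa, beta-lactamase reporter; medium with 1% charcoal/dextran-stripped FBS; cpds up to 92 uM, 18 h, 37 C; CCF4 readout 460/530 nm; Hill fit → EC50, efficacy vs 0.1 uM dexamethasone = 100%.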

[2] = biological target: Glucocorticoid receptor (Homo sapiens) (UniProt P04150); assay: qHTS assay for small molecule antagonists of glucocorticoid receptor signaling (AID 588533; active means well fitted inhibition curve with a large enough effect in the signal ratio, with a control signal flat, not every such curve was filed as active; the % refers to the signal ratio;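 further: cells stimulated with 2 nM dexamethasone as agonist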; further: potency means the concentration at half of the fitted maximal effect)
Method in brief: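 Antagonist-mode qHTS: compound titrations added to GRE-bla HeLa cells, then dexamethasone 2 nM final; 18 h, 37 C. CCF4 FRET fluorescence normalized to dexamethasone and DMSO; IC50 from Hill fit.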

[3] = qHTS assay for small molecule antagonists of peroxisome proliferator-activated receptor delta signaling (AID 588535); settings: HEK293T PPARd-UAS-bla, beta-lactamase FRET ratio, 18 h; 460 nm channel;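 further: cells co-treated with a PPAR-delta agonist as stimulator during compound exposure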
Method in brief: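 GeneBLAzer PPAR-delta-UAS-bla HEK293T cells in medium with 2% charcoal/dextran FBS were preincubated 5 hrs at 37 C, then given compounds, incubated 18 hrs at 37 C, and read by CCF4 beta-lactamase fluorescence; IC50 from Hill fits.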

[4] = biological target: Vitamin D3 receptor (Homo sapiens) (UniProt P11473); assay: qHTS assay for small molecule antagonists of vitamin D receptor signaling (AID 588541; calls by dose curve;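 further: receptor activated by calcitriol during compound treatment; series mostly up to about 77 µM; on the % scale 0 is the no-effect control and ±100 the full control effect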)
Method in brief: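 VDR-UAS-bla HEK293T cells (2000/well, 2% charcoal-stripped FBS) were treated with titrated compounds plus 1-alpha,25-dihydroxyvitamin D3 (50 nM or 3 nM final) for 16 h at 37 C. CCF4 beta-lactamase fluorescence was read; Hill fits gave IC50.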

[5] = biological target: Vitamin D3 receptor (Homo sapiens) (UniProt P11473); assay: qHTS assay for small molecule agonists of vitamin D receptor signaling (AID 588543; calls by dose curve;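 further: 0% = DMSO basal and 100% = reference agonist control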)
Method in brief: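 qHTS in agonist mode: compound titrations stimulate a VDR-driven β-lactamase reporter in HEK293T cells over 16 h at 37 °C. Response normalized to 50 nM 1α,25-dihydroxyvitamin D3 = 100%, DMSO = 0%; Hill fitting gives EC50 and maximal response.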

[6] = biological target: Retinoic acid receptor RXR-alpha (Homo sapiens) (UniProt P19793); assay: qHTS assay for small molecule agonists of retinoid X receptor alpha signaling (AID 588544; calls by dose curve;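 further: 0% = DMSO basal wells and 100% = reference agonist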)
[7] = biological target: Thyroid hormone receptor beta (Homo sapiens) (UniProt P10828); assay: qHTS assay for small molecule agonists of thyroid hormone receptor beta signaling (AID 588545; calls by dose curve)
Method in brief: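 Agonist-mode beta-lactamase reporter assay, HEK 293 cells, 2% charcoal/dextran FBS; cells plated 4 hrs, compound 18 hrs at 37 C, CCF4 2 hrs RT. Normalized to 10 nM T3 (100%) and DMSO (0%); Hill fit gives EC50, efficacy.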

[8] = qHTS assay for small molecule antagonists of retinoid X receptor alpha signaling (AID 588546; active means well fitted inhibition curve with a large enough effect in the signal ratio, with a control signal flat, not every such curve was filed as active; the % refers to the signal ratio; further: potency means the concentration at half of the fitted maximal effect); settings: HEK293T RXRa-UAS-bla, beta-lactamase ratio, antagonist mode; measured here: W530 green channel, cytotoxicity proxy
Method in brief: (§1)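 Beta-lactamase reporter inhibition, read as CCF4 fluorescence ratio (ex 405, em 460/530 nm) after 2 h at RT. HEK293T UAS-bla cells, 2500/well, were stimulated with 9-cis-RA at 500 or 100 nM final alongside test compound for 18 h at 37 C.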

[9] = biological target: Thyroid hormone receptor beta (Homo sapiens) (UniProt P10828); assay: qHTS assay for small molecule antagonists of thyroid hormone receptor beta signaling (AID 588547; active means well fitted inhibition curve with a large enough effect in the signal ratio, with a control signal flat, not every such curve was filed as active; the % refers to the signal ratio;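 further: cells stimulated with 0.4 nM T3 agonist during compound exposure; series mostly up to about 77 µM; on the % scale 0 is the no-effect control and ±100 the full control effect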); settings: TR-UAS-bla HEK293, beta-lactamase ratio, antagonist mode, 18 h
Method in brief: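 TR-UAS-bla GripTite HEK293 cells in 2% charcoal/dextran FBS medium were preincubated 4 h at 37 C, given compound (0.59 nM to 92 uM) plus 0.4 nM T3 (final) for 18 h, then CCF4 for 2 h at RT; Hill fit gave IC50.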

[10] = qHTS assay for small molecule activators of the p53 signaling pathway (AID 651743; active means well fitted activation curve with a large enough effect in the signal ratio, not every such curve was filed as active; the % refers to the signal ratio; further: series mostly up to about 92 µM; % of control where 0% means no effect); settings: HCT-116 p53RE-bla, beta-lactamase FRET ratio, 16 h; activation: stronger effect = higher value
Method in brief: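 p53RE-bla HCT-116 cells with a stably integrated beta-lactamase reporter under p53 response elements were plated, rested 5 hours at 37 C/5% CO2, then exposed to compounds in DMSO for 16 hours at 37 C. LiveBLAzer B/G FRET substrate was read after 2 hours at room temperature.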

[11] = biological target: Peroxisome proliferator-activated receptor alpha (Homo sapiens) (UniProt Q07869); assay: qHTS assay for small molecule agonists of the peroxisome proliferator-activated receptor alpha (PPARalpha) signaling pathway (AID 651778); settings: PathHunter PPARalpha complementation, chemiluminescence, 6 h; max response: stronger effect = higher value; further: % of control where 0% means no effect
Method in brief: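 Cells plated at 2,000/well and held overnight at 37 C, 5% CO2, then compound added by pin tool for 6 hr; after PathHunter detection reagent and 60 min at room temperature, chemiluminescence from enzyme complementation was read.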

[12] = qHTS assay for small molecule agonists of the antioxidant response element (ARE) signaling pathway measured by Nrf2-dependant transcriptional activity (AID 720636; active means well fitted curve in the direction sought with a large enough effect in the repeat runs; an effect the other way counts as inactive or inconclusive; further: potency means the concentration at half of the fitted maximal effect;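 on activation: HepG2 cells with an ARE-driven luciferase reporter; % of control where 0% means no effect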)
Method in brief: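 Attachment 6 hr at 37 C, then compound versus DMSO vehicle for 16 hr in ARE-luc HepG2 cells (1% dialyzed FBS); luminescence recorded 30 min after ONE-Glo addition at room temperature.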

[13] = qHTS assay for small molecule agonists of the antioxidant response element (ARE) signaling pathway measured by Nrf2-dependant transcriptional activity - cell viability counter screen (AID 720653; active means well fitted curve in the direction sought with a large enough effect in the repeat runs; an effect the other way counts as inactive or inconclusive; further: on the % scale 0 is the no-effect control and ±100 the full control effect); settings: ARE-bla HepG2 viability, CellTiter-Glo ATP luminescence, 16 h; max response: stronger effect = lower value
Method in brief: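 ARE-bla HepG2 cells (2,000/well) rested 5 hrs at 37C/5% CO2, then exposed to compounds in DMSO for 16 hrs. Viability was read in the same wells as intracellular ATP by luminescence, 30 min at room temperature after reagent addition.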

[14] = qHTS assay for cell viability of HEK293 cells (AID 743288); settings: ATP luminescence (CellTiter-Glo), 18 h; max response: stronger effect = lower value; further: nearly all actives have a fitted effect of over 50% in size; further: potency means the concentration at half of the fitted maximal effect
Method in brief: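 The Tox21 protocol used parental HEK293 cells treated for 18 h at 37 C with compounds delivered by pintool; ATP-coupled luminescence after 30 min at room temperature gave viability.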

[15] = qHTS assay for cell viability of the p53RE-bla HCT-116 cell line (AID 743292); further: on the % scale 0 is the no-effect control and ±100 the full control effect; nearly all actives have a fitted effect of over 55% in size
Method in brief: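 Compound-exposed HCT-116 (p53RE-bla) cells, 4,000 per well, were kept 16 h at 37 C following a 5 h preincubation. Cell number was estimated from total ATP by CellTiter-Glo luminescence read after 30 min at room temperature.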

[16] = biological target: Retinoic acid receptor RXR-alpha (Homo sapiens) (UniProt P19793); assay: qHTS assay for small molecule antagonists of retinoid X receptor alpha signaling (AID 588546); settings: HEK293T RXRa-UAS-bla, beta-lactamase ratio, antagonist mode; further: potency means the concentration at half of the fitted maximal effect;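 on max response: cells stimulated with 9-cis-retinoic acid as agonist; on the % scale 0 is the no-effect control and ±100 the full control effect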
Method in brief: as §1

[17] = qHTS assay for small molecule activators of the nuclear factor-kappa B (NF-kB) signaling pathway (AID 651749; active means well fitted activation curve with a large enough effect in the signal ratio; the % refers to the signal ratio; further: series mostly up to about 77 µM; % of control where 0% means no effect); settings: NF-kB-bla ME-180 cells, beta-lactamase FRET ratio, 16 h; activation: stronger effect = higher value
Method in brief: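 ME-180 cells stably carrying a beta-lactamase reporter under an NF-kB response element were exposed to compound or DMSO vehicle for 16 hr at 37C, 5% CO2. Pathway activation was read by FRET, since reporter expression disrupts FRET.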

[18] = qHTS assay for environmental chemicals that activate the Aryl hydrocarbon Receptor (AhR) signaling pathway (AID 651777); settings: 1A2-DRE human hepatoma cells, luciferase, 24 h; activation: stronger effect = higher value; further: nearly all actives have a fitted effect of over 15% in size; further: potency means the concentration at half of the fitted maximal effect; on activation: % of control where 0% means no effect
Method in brief: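 Concentration–response screening used 1,200 1A2-DRE cells per well, 24 hr compound exposure (37 C, 5% CO2), and One-Glo luminescence as the AhR-driven CYP1A2 reporter signal.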

[19] = biological target: Nuclear receptor subfamily 1 group I member 2 (Rattus norvegicus) (UniProt Q9R1A7); assay: qHTS assay for small molecule activators of the rat pregnane X receptor (rPXR) signaling pathway (AID 651751; call rule not given here; further: 0% is about no effect); settings: rPXR reporter cells, luciferase (One-Glo), 24 h
[20] = biological target: Peroxisome proliferator-activated receptor delta (Homo sapiens) (UniProt Q03181); assay: qHTS assay for small molecule agonists of peroxisome proliferator-activated receptor delta signaling (AID 588534; calls by dose curve;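 further: 0% = DMSO basal wells and 100% = positive control agonist at 10 µM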)
Method in brief: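 Cell-based beta-lactamase reporter assay run in agonist mode: cells seeded and incubated 5 hrs at 37 C, compounds added and incubated 18 hrs at 37 C. CCF4 dye fluorescence read after 2 hrs at RT; EC50 and efficacy from Hill fits.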

Sequence of Nuclear receptor subfamily 1 group I member 2 (Rattus norvegicus) (Q9R1A7 whole entry, looked up): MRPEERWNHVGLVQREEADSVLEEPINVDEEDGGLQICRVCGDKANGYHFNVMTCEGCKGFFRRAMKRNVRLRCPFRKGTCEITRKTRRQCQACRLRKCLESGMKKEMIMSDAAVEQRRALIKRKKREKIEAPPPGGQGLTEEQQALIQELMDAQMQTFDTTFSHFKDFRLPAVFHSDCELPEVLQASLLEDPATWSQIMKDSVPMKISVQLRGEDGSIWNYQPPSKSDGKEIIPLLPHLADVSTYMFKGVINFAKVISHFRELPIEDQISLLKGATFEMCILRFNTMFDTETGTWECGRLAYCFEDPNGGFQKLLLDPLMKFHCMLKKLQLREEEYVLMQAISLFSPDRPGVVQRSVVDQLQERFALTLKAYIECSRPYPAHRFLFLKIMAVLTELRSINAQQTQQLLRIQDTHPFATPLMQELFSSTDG
Sequence of Thyroid hormone receptor beta (Homo sapiens) (P10828 whole entry, looked up): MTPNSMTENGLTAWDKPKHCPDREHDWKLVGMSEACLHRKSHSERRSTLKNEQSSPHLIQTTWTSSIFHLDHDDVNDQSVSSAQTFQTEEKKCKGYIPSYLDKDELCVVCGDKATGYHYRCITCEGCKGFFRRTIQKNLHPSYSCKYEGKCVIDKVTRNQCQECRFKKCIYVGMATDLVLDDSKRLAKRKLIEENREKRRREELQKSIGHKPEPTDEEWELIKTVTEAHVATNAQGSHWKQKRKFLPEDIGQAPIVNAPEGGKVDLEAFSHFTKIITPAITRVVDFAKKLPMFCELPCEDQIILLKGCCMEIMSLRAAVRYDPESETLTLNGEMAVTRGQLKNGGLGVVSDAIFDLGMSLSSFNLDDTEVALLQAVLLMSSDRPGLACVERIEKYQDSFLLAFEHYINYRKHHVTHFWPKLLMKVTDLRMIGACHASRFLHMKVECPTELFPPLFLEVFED
Sequence of Peroxisome proliferator-activated receptor alpha (Homo sapiens) (Q07869 whole entry, looked up): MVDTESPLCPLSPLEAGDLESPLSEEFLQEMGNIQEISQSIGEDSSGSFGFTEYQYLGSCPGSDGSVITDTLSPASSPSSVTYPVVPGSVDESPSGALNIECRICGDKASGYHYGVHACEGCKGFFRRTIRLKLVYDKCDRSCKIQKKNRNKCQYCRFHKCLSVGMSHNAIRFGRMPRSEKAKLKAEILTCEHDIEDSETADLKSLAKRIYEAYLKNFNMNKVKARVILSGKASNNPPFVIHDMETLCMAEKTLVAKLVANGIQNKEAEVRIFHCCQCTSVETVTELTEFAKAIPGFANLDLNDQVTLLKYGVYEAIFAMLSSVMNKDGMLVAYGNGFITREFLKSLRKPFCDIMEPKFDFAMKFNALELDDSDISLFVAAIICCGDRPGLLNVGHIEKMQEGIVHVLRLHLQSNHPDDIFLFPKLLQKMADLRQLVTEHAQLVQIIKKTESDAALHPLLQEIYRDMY
Sequence of Retinoic acid receptor RXR-alpha (Homo sapiens) (P19793 whole entry, looked up): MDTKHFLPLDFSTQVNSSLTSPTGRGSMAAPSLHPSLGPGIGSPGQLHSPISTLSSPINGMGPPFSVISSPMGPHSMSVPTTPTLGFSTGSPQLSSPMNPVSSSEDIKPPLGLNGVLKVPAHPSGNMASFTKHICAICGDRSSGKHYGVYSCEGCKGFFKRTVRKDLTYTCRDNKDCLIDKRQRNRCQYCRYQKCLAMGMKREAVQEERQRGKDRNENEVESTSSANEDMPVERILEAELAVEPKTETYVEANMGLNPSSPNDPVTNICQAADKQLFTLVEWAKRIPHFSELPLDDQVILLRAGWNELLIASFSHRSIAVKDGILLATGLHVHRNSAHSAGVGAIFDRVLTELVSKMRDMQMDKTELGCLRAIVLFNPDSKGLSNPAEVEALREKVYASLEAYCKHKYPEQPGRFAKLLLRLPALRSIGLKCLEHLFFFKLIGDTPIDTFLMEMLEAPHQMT
Sequence of Vitamin D3 receptor (Homo sapiens) (P11473 whole entry, looked up): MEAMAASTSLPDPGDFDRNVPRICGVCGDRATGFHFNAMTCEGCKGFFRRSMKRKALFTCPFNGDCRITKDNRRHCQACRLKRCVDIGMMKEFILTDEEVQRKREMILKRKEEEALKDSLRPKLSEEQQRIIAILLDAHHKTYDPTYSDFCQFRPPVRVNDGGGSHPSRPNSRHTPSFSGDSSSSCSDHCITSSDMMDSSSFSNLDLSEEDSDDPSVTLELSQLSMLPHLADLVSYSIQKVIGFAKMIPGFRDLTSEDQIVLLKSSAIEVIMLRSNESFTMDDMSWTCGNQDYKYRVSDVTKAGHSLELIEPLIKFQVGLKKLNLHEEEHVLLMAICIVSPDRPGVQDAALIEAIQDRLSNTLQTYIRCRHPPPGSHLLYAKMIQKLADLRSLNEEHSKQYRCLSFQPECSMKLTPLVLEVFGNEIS
Sequence of Glucocorticoid receptor (Homo sapiens) (P04150 whole entry, looked up): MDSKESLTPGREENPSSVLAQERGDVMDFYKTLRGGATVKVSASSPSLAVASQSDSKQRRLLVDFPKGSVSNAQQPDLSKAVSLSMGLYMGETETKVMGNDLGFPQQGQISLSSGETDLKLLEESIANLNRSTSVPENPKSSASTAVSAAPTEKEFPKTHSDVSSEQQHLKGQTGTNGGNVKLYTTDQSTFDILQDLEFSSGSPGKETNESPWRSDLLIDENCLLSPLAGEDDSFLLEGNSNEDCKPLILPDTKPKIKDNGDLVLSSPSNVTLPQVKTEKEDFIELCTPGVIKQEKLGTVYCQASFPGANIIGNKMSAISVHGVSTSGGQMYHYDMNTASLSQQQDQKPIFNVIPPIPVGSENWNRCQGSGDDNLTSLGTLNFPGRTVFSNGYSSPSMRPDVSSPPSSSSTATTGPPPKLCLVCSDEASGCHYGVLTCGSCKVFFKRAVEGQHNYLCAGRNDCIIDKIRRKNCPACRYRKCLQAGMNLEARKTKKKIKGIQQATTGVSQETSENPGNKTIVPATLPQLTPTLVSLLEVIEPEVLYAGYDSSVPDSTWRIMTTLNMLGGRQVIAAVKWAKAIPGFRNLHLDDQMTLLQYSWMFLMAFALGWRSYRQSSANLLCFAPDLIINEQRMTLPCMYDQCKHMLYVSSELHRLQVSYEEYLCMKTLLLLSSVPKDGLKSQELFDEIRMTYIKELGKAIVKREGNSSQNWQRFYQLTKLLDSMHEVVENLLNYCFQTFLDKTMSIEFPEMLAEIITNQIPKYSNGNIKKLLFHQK
Sequence of Peroxisome proliferator-activated receptor delta (Homo sapiens) (Q03181 whole entry, looked up): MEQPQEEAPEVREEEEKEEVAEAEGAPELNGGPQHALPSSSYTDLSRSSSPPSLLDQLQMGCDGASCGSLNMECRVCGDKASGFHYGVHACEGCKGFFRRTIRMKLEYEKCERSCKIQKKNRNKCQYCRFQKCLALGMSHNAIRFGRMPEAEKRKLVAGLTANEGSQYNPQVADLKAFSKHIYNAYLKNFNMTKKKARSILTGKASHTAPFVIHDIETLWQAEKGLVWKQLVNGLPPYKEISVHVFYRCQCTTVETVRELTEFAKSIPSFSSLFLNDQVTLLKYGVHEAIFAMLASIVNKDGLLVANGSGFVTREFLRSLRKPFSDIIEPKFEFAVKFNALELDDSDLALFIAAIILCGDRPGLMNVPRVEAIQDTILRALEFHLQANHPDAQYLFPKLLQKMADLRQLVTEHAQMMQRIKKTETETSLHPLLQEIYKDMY

CC1(C)[C@H](C(=O)O[C@H](C#N)c2cccc(Oc3ccccc3)c2)[C@@H]1/C=C(\Cl)C(F)(F)F
-6.94%: max response [8]
inactive: activation [1] 16% | Potency [2] | Potency [4] | outcome [5] | Potency [6] | Potency [7] | activity change % (negative = inhibition) [9] 3.81% | activation [10] 1.92% | max response [11] -0.66% | Potency [12] | max response [13] -24% | max response [14] -15% | Potency [15]
-6.46%: max response [3]

CCOC(=O)COc1cc(-c2nn(C)c(OC(F)F)c2Cl)c(F)cc1Cl
58.4%: max response [3]
active: Potency [18] 44.7 µM
inactive: activation [1] -3.65% | Potency [2] | Potency [4] | Potency [6] | Potency [7] | max response [16] -15.1% | activity change % (negative = inhibition) [9] 7.86% | activation [10] -1.21% | activation [17] 1.18% | max response [11] -0.355% | Potency [12] | max response [13] 13.2% | max response [14] -5.44% | Potency [15] | max response [19] 0.553%
16.9%: max response [8]

C=CC(=O)OCC(CC)(COC(=O)C=C)COC(=O)C=C
inactive: outcome [20] | outcome [5] | activation [17] 0.162% | activation [18] 9.7% | max response [11] -1.24% | max response [13] -3.3% | Potency [15] | max response [19] -14.4%
active: Potency [2] 44.7 µM | Potency [16] 44.7 µM | Potency [12] 61.1 µM | Potency [14] 50.1 µM
23.9%: max response [8]

COP(=O)(OC)Oc1nc(Cl)c(Cl)cc1Cl
inactive: Potency [2] | Potency [4] | outcome [5] | Potency [6] | Potency [7] | max response [16] 1.04% | activity change % (negative = inhibition) [9] -14.5% | activation [10] 6.76% | activation [17] 1.02% | activation [18] 1.43% | max response [11] -0.672% | Potency [12] | max response [13] -0.97% | max response [14] -6.19% | Potency [15] | max response [19] 0.764%
-0.949%: max response [8]

CC(C)N1C(=O)N(c2ccccc2)CSC1=NC(C)(C)C
0.399%: max response [8]
43.5%: max response [3]
inactive: activation [1] -1.49% and -3.83% | Potency [4] | outcome [5] | Potency [6] | Potency [7] | max response [16] -33.9% | activation [10] -1.27% and 6.3% | activation [17] 0.243% and -2.38% | activation [18] -0.494% and 3.86% | max response [11] 0.0616% and 14.7% | Potency [12] | max response [13] 13.9% and -6.65% | max response [14] -17.9% | max response [19] 13.3% and 1.8%
